Test results: PubChem BioAssay (NCI)
This is part of a sample that, as a whole, favours compounds with a hit. Of some 83,000 tested, about 20% had one in any assay.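 Percent growth is the endpoint: 0 to 100 indicates growth inhibition (40 means 60% inhibition), 0 means no net growth, and negative values indicate cell death.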 A number with no mark means an inactive call. Activity calls are given as the source filed them. How the source made its calls: active means growth percent below 10; inactive means the rest.

Test system: HCT-15 colon
Assay: NCI-60 one-dose screen, 48 h (100 = growth as untreated, 0 = no growth, -100 = all killed)
Details: 10 µM unless noted

Which growth does the source give for C=C1C(=O)O[C@H]2[C@H]1CC/C(COC(=O)CCCC(=O)OC/C1=C/CC[C@@]3(C)O[C@H]3[C@H]3OC(=O)C(=C)[C@@H]3CC1)=C\CC[C@@]1(C)O[C@@H]21 here?
The growth was 4.33% (active).

For O=C(Cn1c2ccccc2c2ccncc21)N/N=C/c1cc(O)c(O)c(O)c1, which growth is on record?
Its growth is 105%.

With C=C1C(=O)O[C@H]2[C@H]1CC/C(COC(=O)c1ccc(C#N)cc1)=C\CC[C@@]1(C)O[C@@H]21 as the compound, how does the growth read?
The growth was -7.25% (active).

How did the growth turn out when C=CC(C)(O)CCC1C(=C)CCC2C(C)(C)CCCC12C (stereo unspecified) was run?
Its growth is 97.3%.

How did the growth turn out when O=c1nc(N2CCOCC2)oc2c(-c3cccc4ccccc34)cccc12 was run?
Its growth is 93.3%.

For CC(=O)c1ccc2c(c1)C1C=CCC1[C@H](c1cc3c(cc1Br)OCO3)N2 (stereo partly specified), which growth is on record?
Its growth is 18.4%.

COc1cc2c(cc1OC)-c1c(oc3c4c(ccc3c1=O)OC(C)(C)C=C4)CO2 was tested. Which growth did it give?
The growth was 82.8%.

For NN=C(c1ccc(Cl)cc1)c1ccc(Cl)cc1, which growth is on record?
Its growth is 90.4%.

For CCCCCCCCCCCC(=O)OCCNC(=O)C[n+]1ccccc1, which growth is on record?
Its growth is 110%.

With CC(C)(C)OC(=O)N1CCN(CCn2cc(C(F)(F)F)c3c(Cl)ncnc32)CC1 as the compound, how does the growth read?
The growth was 10.9%.

Cc1cn(-c2cc(C(=O)Nc3cccc(-n4ccc5c(NC(=O)c6ccccc6)nccc54)c3)cc(C(F)(F)F)c2)cn1 was tested. Which growth did it give?
The growth was 4.61% (active).

Which growth does the source give for Clc1ccc(OCc2nc(-c3ccccc3)n[nH]2)c(Cl)c1 here?
The growth was 101%.

Test system: HT29 colon
Assay: as above
Details: 10 µM unless noted

Nc1ncnc2c1ncn2C1OC(COC(c2ccccc2)(c2ccccc2)c2ccccc2)C(O)C1O (stereo unspecified) was tested. Which growth did it give?
The growth was 82.8%.

For O=C(Nc1ccc(-n2cc(-c3ccncc3)c(-c3ccc(O)c(Cl)c3)n2)cc1)c1cc(C(F)(F)F)cc(C(F)(F)F)c1, which growth is on record?
Its growth is 51.7%.

Which growth does the source give for CN1C(=O)C2(SCC(C(=O)NCC(=O)OC(C)(C)C)N2C(=O)C2CCCCC2)c2ccccc21 (stereo unspecified) here?
Its growth is 87.6%.

CCC1S/C(=N\N=C(/C)c2cc3ccccc3o2)N(c2ccccc2)C1=O (stereo unspecified) was tested. Which growth did it give?
Its growth is 98%.

With CC(C)(C)OC(=O)NCc1cccc(N=C=S)c1 as the compound, how does the growth read?
Its growth is 37.6%.

With CCOc1ccc(NC(=O)Nc2cc(C(C)C)ccc2C)cc1 as the compound, how does the growth read?
The growth was 85%.

Which growth does the source give for O=C(NCCNc1nccc(-c2c(-c3cccc(O)c3)nc3sccn23)n1)Nc1cccc(C(F)(F)F)c1 here?
Its growth is 38.9%.

Which growth does the source give for C=C1c2c(Cl)ccc(O)c2C(O)=C2C(=O)[C@]3(O)C(O)=C(C(N)=O)C(=O)[C@@H](N(C)C)[C@@H]3[C@@H](O)[C@H]12 here?
Its growth is 10.9%.

How did the growth turn out when CCN(CC)CCN1C(=O)c2c(c3c4ccccc4[nH]c3c3[nH]c4ccccc4c23)C1=O was run?
The growth was 46.5%.

How did the growth turn out when O=C1OC(c2ccc(-c3ccccc3)cc2)=C/C1=C/C=C/c1ccccc1 was run?
Its growth is 113%.

O=[N+]([O-])c1ccc(NS(=O)(=O)c2cc(Cl)ccc2Cl)c2ccccc12 was tested. Which growth did it give?
Its growth is 59.4%.

O=C(NCCNc1nccc(-c2c(-c3cccc(O)c3)nc3sccn23)n1)c1ccccc1 was tested. Which growth did it give?
The growth was 65.4%.

How did the growth turn out when NS(=O)(=O)c1ccc(CCN2C(=O)/C(=C\c3ccc(Cl)cc3)C=C2c2ccc(Oc3ccccc3)cc2)cc1 was run?
The growth was 65.4%.

For Cc1cn([C@]2(CF)O[C@H](CO)C2C)c(=O)[nH]c1=O (stereo partly specified), which growth is on record?
Its growth is 112%.

Which growth does the source give for CC(Cc1cccc(C(F)(F)F)c1)NCCOC(=O)c1ccccc1 (stereo unspecified) here?
The growth was 115%.

Which growth does the source give for CCCCN(CCCC)c1ccc(C(=N)c2ccc(N(C)C)cc2)cc1 here?
Its growth is -50.8% (active).

Which growth does the source give for COC(=O)/C=C/C(=O)c1cc(C)cc(C)c1O here?
Its growth is 99.7%.

Which growth does the source give for O=C1C(Cl)=C(Nc2ccccc2)C(=O)C(Cl)=C1Nc1ccccc1 here?
Its growth is 112%.

With CC1(C)Cc2c(Br)c(Br)c(Br)c(OCC(O)CN3CCN(c4ccccn4)CC3)c2O1 (stereo unspecified) as the compound, how does the growth read?
Its growth is 69.7%.

With Cc1ccc(-c2cn3cc([N+](=O)[O-])ccc3n2)cc1 as the compound, how does the growth read?
The growth was 91.6%.

Which growth does the source give for CCCOC(=O)c1ccc([N+](=O)[O-])o1 here?
The growth was 92.2%.

How did the growth turn out when CCOC(=O)CSc1nnc(-c2cc3c([nH]c4ccccc43)c(-c3cccc(O)c3)n2)n1-c1ccc(C)cc1 was run?
Its growth is 43%.

How did the growth turn out when O=C(NCCNc1nccc(-c2c(-c3cccc(O)c3)nc3sccn23)n1)c1ccc(N2CCOCC2)c(C(F)(F)F)c1 was run?
Its growth is 68.6%.

COc1ccc(-c2nn(-c3cccc(Cl)c3)cc2-c2cc(-c3ccc(Br)cc3)[nH]c(=O)c2C#N)cc1 was tested. Which growth did it give?
Its growth is 108%.

With Clc1ccc2c(NCCNc3nc(Cl)nc4ccccc34)ccnc2c1 as the compound, how does the growth read?
The growth was -91.5% (active).

For COc1ccc2c(c1)/C(=C/c1c(-c3cc(OC)c(OC)c(OC)c3Br)nc3sccn13)C(=O)N2, which growth is on record?
Its growth is 103%.

Which growth does the source give for COc1ccccc1N1CCN(CCCOc2ccc(OCCCN3CCN(c4ccccc4OC)CC3)c(C(=O)c3cc(OC)c(OC)c(OC)c3)c2)CC1 here?
The growth was 101%.

C=C1C(=O)O[C@H]2[C@H]1CC/C(COC(=O)CCCC(=O)OC/C1=C/CC[C@@]3(C)O[C@H]3[C@H]3OC(=O)C(=C)[C@@H]3CC1)=C\CC[C@@]1(C)O[C@@H]21 was tested. Which growth did it give?
The growth was -40% (active).

With O=C(Cn1c2ccccc2c2ccncc21)N/N=C/c1cc(O)c(O)c(O)c1 as the compound, how does the growth read?
Its growth is 103%.

How did the growth turn out when C=C1C(=O)O[C@H]2[C@H]1CC/C(COC(=O)c1ccc(C#N)cc1)=C\CC[C@@]1(C)O[C@@H]21 was run?
The growth was -4.64% (active).

With C=CC(C)(O)CCC1C(=C)CCC2C(C)(C)CCCC12C (stereo unspecified) as the compound, how does the growth read?
The growth was 70.1%.

O=c1nc(N2CCOCC2)oc2c(-c3cccc4ccccc34)cccc12 was tested. Which growth did it give?
Its growth is 89.6%.

CC(=O)c1ccc2c(c1)C1C=CCC1[C@H](c1cc3c(cc1Br)OCO3)N2 (stereo partly specified) was tested. Which growth did it give?
The growth was 4.15% (active).

For COc1cc2c(cc1OC)-c1c(oc3c4c(ccc3c1=O)OC(C)(C)C=C4)CO2, which growth is on record?
The growth was 89.5%.

NN=C(c1ccc(Cl)cc1)c1ccc(Cl)cc1 was tested. Which growth did it give?
Its growth is 96.7%.

With CCCCCCCCCCCC(=O)OCCNC(=O)C[n+]1ccccc1 as the compound, how does the growth read?
Its growth is 93.7%.

For CC(C)(C)OC(=O)N1CCN(CCn2cc(C(F)(F)F)c3c(Cl)ncnc32)CC1, which growth is on record?
Its growth is 23.5%.

Which growth does the source give for Cc1cn(-c2cc(C(=O)Nc3cccc(-n4ccc5c(NC(=O)c6ccccc6)nccc54)c3)cc(C(F)(F)F)c2)cn1 here?
The growth was -41.2% (active).

Clc1ccc(OCc2nc(-c3ccccc3)n[nH]2)c(Cl)c1 was tested. Which growth did it give?
Its growth is 101%.
